The whole screen tested about 2,100 compounds, of which about 1,400 (67%) were called active. So high a share suggests a set chosen from earlier hits. The list shows a part of the results. Potency and affinity values are given separately. Unmarked numbers belong to inactive results. How the calls were made is not given here.
assay: non-covalent RecA intein splicing inhibitors, dose response, biochemical, cell-free, fluorescence, secondary screen (AID 449750); details: series mostly up to 38 µM; activity change, negative = inhibition: at the top concentration;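 further: 0% = neutral control wells and -100% = positive control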

| Structure (SMILES) | activity change, negative = inhibition [%] |
| --- | --- |
| COCCn1c(N)c(C(=O)NCc2cccs2)c2nc3ccccc3nc21 | 236 |
| CC1=NN(Cc2ccccc2)C(=O)/C1=C\c1ccc(N(C)C)cc1 | 160 |
| Cc1ccccc1NC1=C/C(=N\S(=O)(=O)c2cccs2)c2ccccc2C1=O | 267 |
| Oc1ccc(N=Cc2ccc(-c3cccs3)s2)cc1 | 254 |

From PubChem BioAssay AID449750 (Broad Institute, 2010)
